The results in this text go back to the supplement of paper PMC7057948, “A genome-wide approach for identification and characterisation of metabolite-inducible systems” (Nature Communications, 2020).

What all share (details): inducer concentration 5 mM; 6 h; Cupriavidus necator H16; minimal medium + 0.4% gluconate
Assay [1] deals with AcoR/P_H16_RS19445 acetoin biosensor (pEH052). The assay is described as follows: relative induction of RFP reporter vs primary effector; higher = stronger activation. The protocol: (§1)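 Orthogonality screen of 21 primary inducers against 21 transcription factor/inducible promoter–mRFP biosensors in C. necator H16 in minimal medium, robotic 96-well format, 5 mM inducer, 30 °C. OD-normalised RFP fluorescence was read 6 h later and expressed as relative induction (%) = 100 × (FL compound − FL uninduced)/(FL primary inducer − FL uninduced); mean of n=4. Cognate pairs (100% by definition) omitted.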

Assay [2] has as its system AraC/P_araBAD L-arabinose biosensor (pEH176). The assay is described as above. Here is the method: as §1
The test system of assay [3] is FdsR/P_H16_RS03165 formate biosensor (pEH134). Described as above. Here is the method:
as §1

For assay [4], the system named is GabR/P_H16_RS23655 GABA biosensor (pEH256). Described as above. The protocol: as §1
Assay [5] concerns HpdA/P_H16_RS24175 L-tyrosine biosensor (pEH158). The description is as above. The protocol:
as §1

The test system of assay [6] is NahR/P_H16_RS08125 salicylate biosensor (pEH042). Described as above. Here is the method:
as §1

Assay [7] has as its system OapR/P_H16_RS01330 beta-alanine biosensor (pEH147). The assay is described as above. Here is the method:
as §1

For assay [8], the system named is PcaQ/P_H16_RS30145 3,4-dihydroxybenzoate biosensor (pEH161). Described as above. The protocol: as §1
The subject of assay [9] is PhgR/P_H16_RS05530 phenylglyoxylate biosensor (pEH155). The assay is described as above. Here is the method: as §1
Assay [10] has as its system SauR/P_H16_RS13695 sulfonatoacetate biosensor (pEH157). The description is as above. Here is the method: as §1
The subject of assay [11] is TtdR/P_H16_RS10665 tartrate biosensor (pEH083). Described as above. Here is the method:
as §1

For assay [12], the system named is XdhR/P_H16_RS05055 xanthine biosensor (pEH154). Described as above. Here is the method: as §1
Assay [13] concerns heterologous L-rhamnose-inducible system. Described as above. Here is the method: as §1
The subject of assay [14] is heterologous acrylate-inducible system. The assay is described as above. Here is the method: as §1
The subject of assay [15] is heterologous cumate-inducible system. Described as above. The protocol: as §1
In assay [16] the test system is heterologous itaconate-inducible system. Described as above. The protocol:
as §1

Assay [17] concerns AcoR/P_H16_RS19445 acetoin biosensor (pEH052). Kind of assay: relative induction of RFP reporter vs primary effector (background-corrected); higher = stronger activation of the biosensor. The protocol: (§2)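 C. necator H16 strains, each carrying one of 21 transcription factor/inducible promoter–mRFP biosensor plasmids, were grown in minimal medium in 96-well plates (robotic platform). Each was exposed to 46 structurally or metabolically related compounds at 5 mM at 30 °C. OD-normalised RFP fluorescence was read 6 h later and expressed as relative induction (%) = 100 × (FL compound − FL uninduced)/(FL primary inducer − FL uninduced); mean of n=4.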

Assay [18] relates to AraC/P_araBAD L-arabinose biosensor (pEH176). The description is as above. The protocol: as §2
In assay [19] the test system is BenM/P_H16_RS09790 benzoate biosensor (pEH148). Described as above. The protocol: as §2
In assay [20] the test system is FdsR/P_H16_RS03165 formate biosensor (pEH134). The description is as above. Here is the method: as §2
Assay [21] concerns GabR/P_H16_RS23655 GABA biosensor (pEH256). Described as above. The protocol: as §2
Assay [22] relates to HpdR/P_H16_RS18295 3-hydroxypropanoate biosensor (pEH010). Described as above. Here is the method: as §2
Assay [23] concerns KynR/P_H16_RS14030 L-kynurenine biosensor (pEH136). Described as above. Here is the method: as §2
Assay [24] deals with NahR/P_H16_RS08125 salicylate biosensor (pEH042). The assay is described as above. The protocol:
as §2

The test system of assay [25] is OapR/P_H16_RS01330 beta-alanine biosensor (pEH147). Described as above. The protocol: as §2
Assay [26] deals with PcaQ/P_H16_RS30145 3,4-dihydroxybenzoate biosensor (pEH161). Described as above. The protocol:
as §2

The test system of assay [27] is PhgR/P_H16_RS05530 phenylglyoxylate biosensor (pEH155). The description is as above. Here is the method: as §2
Assay [28] has as its system PhhR/P_H16_RS18365 L-phenylalanine biosensor (pEH137). The assay is described as above. Here is the method: as §2
Assay [29] deals with SauR/P_H16_RS13695 sulfonatoacetate biosensor (pEH157). Described as above. The protocol:
as §2

In assay [30] the test system is TtdR/P_H16_RS10665 tartrate biosensor (pEH083). The description is as above. Here is the method: as §2
For assay [31], the system named is XdhR/P_H16_RS05055 xanthine biosensor (pEH154). The assay is described as above. Here is the method:
as §2

Assay [32] concerns heterologous inducible system pEH002 (rhamnose/acrylate/cumate/itaconate set). The assay is described as above. Here is the method: as §2
Assay [33] has as its system heterologous inducible system pEH020 (rhamnose/acrylate/cumate/itaconate set). Described as above. Here is the method:
as §2

Assay [34] relates to heterologous inducible system pEH040 (rhamnose/acrylate/cumate/itaconate set). The assay is described as above. Here is the method:
as §2

The test system of assay [35] is heterologous inducible system pEH086 (rhamnose/acrylate/cumate/itaconate set). Described as above. Here is the method: as §2
For assay [36], the system named is BadR/P_H16_RS27200 cyclohexanecarboxylate biosensor (pEH159). Kind of assay: relative induction of RFP reporter vs primary effector; higher = stronger activation. Here is the method:
as §1

Assay [37] has as its system BenM/P_H16_RS09790 benzoate biosensor (pEH148). The assay is described as above. Here is the method:
as §1
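Wherever relative induction of RFP reporter vs primary effector (background-corrected) is given: RFP excited at 585 nm with emission read at 620 nm, culture medium blanks subtracted from fluorescence and absorbance prior to normalisation.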

As for `O=C(O)C1CCCCC1` [cyclohexane-1-carboxylate], the “relative induction of RFP reporter” value in [1] is 2.02%; in assay [2], -0.0317%; in assay [3] it was -8.69%; in [4] it was -0.578%; in [5] it was -0.0345%; in [6], -0.0105%. The “relative induction of RFP reporter” value in assay [7] was -0.348%; in assay [8] it was -0.211%; in assay [9] it was -0.472%; in assay [10], 0.0396%; in [11] it was 2.19%; in [12], 0.127%. In addition, the “relative induction of RFP reporter” value in assay [13] was -0.00651%; in assay [14], -0.97%; in assay [15] it was 2.49%; in assay [16], 0.233%.
Take `O=C(O)c1cccnc1` [nicotinate]: the “relative induction of RFP reporter” value is -2.26% in assay [17]; 0.00152% in [18]; 1.95% in assay [19]; 113% in [20]; -1.65% in assay [21]; 0.0215% in assay [22]. The “relative induction of RFP reporter” value is -0.289% in [23]; 0.0131% in [24]; -0.669% in assay [25]; -0.0619% in assay [26]; -0.587% in [27]; -0.498% in assay [28]. In addition, the “relative induction of RFP reporter” value in [29] is 0.0909%; in assay [30] it was -0.44%; in [31], 0.0721%; in assay [32], 0.0144%; in assay [33], -1.31%; in [34], -1.49%. Moreover, the “relative induction of RFP reporter” value in assay [35] amounted to 0.0778%.
On to `C[C@H](O)C(=O)O` [L-lactate], for which the “relative induction of RFP reporter” value in assay [17] was 29%; in assay [18] it was -0.0302%; in [19], -0.0365%; in assay [20], 1.58%; in [21] it was -1.56%; in [22], 0.0155%. Also, the “relative induction of RFP reporter” value is -0.0815% in [23]; 0.00963% in assay [24]; -0.633% in assay [25]; -0.0469% in assay [26]; -0.429% in assay [27]; -0.296% in [28]. The “relative induction of RFP reporter” value in assay [29] was -0.0258%; in assay [30] it was 0.33%; in assay [31] it was -0.526%; in assay [32] it was 0.0108%; in [33], -1.63%; in assay [34], -1.88%. In addition, the “relative induction of RFP reporter” value in assay [35] was -0.0751%.
As for `CCC(=O)O`, the “relative induction of RFP reporter” value in assay [22] came out at 0.144%.
Regarding `O=C(O)c1ccccc1`, in assay [8], the “relative induction of RFP reporter” value came out at 0.00574%.
`Cn1c(=O)c2c(ncn2C)n(C)c1=O` [caffeine]: the “relative induction of RFP reporter” value was 3.23% in assay [17]; 0.0778% in assay [18]; 0.0418% in assay [19]; 5.81% in assay [20]; -0.00438% in assay [21]; 0.0271% in assay [22]. Also, the “relative induction of RFP reporter” value was 1.64% in [23]; 0.0392% in [24]; 0.545% in [25]; 0.0177% in [26]; -0.541% in assay [27]; 1.57% in assay [28]. Moreover, the “relative induction of RFP reporter” value in assay [29] is 0.0139%; in [30] it was 0.808%; in assay [31], 0.33%; in assay [32], 0.0111%; in [33], -0.176%; in assay [34], 1.6%. Besides, the “relative induction of RFP reporter” value in assay [35] is 0.797%.
With `C=CC(=O)O` [acrylate], the “relative induction of RFP reporter” value is -1.36% in assay [1]; -0.0252% in [2]; -0.281% in [36]; 0.00199% in [37]; -7.94% in assay [3]; 0.12% in assay [4]. The “relative induction of RFP reporter” value in [5] is -0.146%; in [6] it was 0.00921%; in assay [8], -0.175%; in assay [9] it was -0.587%; in [10], 0.114%; in [11], -0.0524%. Further, the “relative induction of RFP reporter” value in [12] was -0.215%; in assay [13] it was 0.000569%; in [15], 0.803%; in assay [16], 0.117%.
`O=C(O)CS(=O)(=O)O` [sulfonatoacetate]: the “relative induction of RFP reporter” value in [1] was 0.846%; in assay [2], 0.0162%; in [36], -0.423%; in assay [37] it was -0.0067%; in [3] it was -4.35%; in assay [4], -1.11%. Moreover, the “relative induction of RFP reporter” value in [5] is -0.143%; in assay [6] it was -0.0115%; in assay [7], -0.372%; in assay [8], -0.165%; in assay [9], -0.406%; in assay [11] it was 0.749%. In addition, the “relative induction of RFP reporter” value in assay [12] was -0.434%; in [13], 0.0242%; in [14], -0.561%; in assay [15], 0.916%; in [16] it was 0.693%.
Regarding `NC(=O)CC[C@H](N)C(=O)O` [L-glutamine], the “relative induction of RFP reporter” value in assay [17] was -1.76%; in [18], -0.022%; in assay [19] it was -0.0444%; in assay [20], 4.9%; in assay [21], -2.05%; in [22], -0.13%. The “relative induction of RFP reporter” value was -0.513% in [23]; 0.00325% in assay [24]; -0.494% in assay [25]; -0.146% in assay [26]; -0.333% in [27]; -0.432% in assay [28]. Besides, the “relative induction of RFP reporter” value in assay [29] was 0.0183%; in assay [30], 0.541%; in [31], -0.666%; in [32], 0.00684%; in assay [33], -0.587%; in assay [34] it was -2.02%. In addition, the “relative induction of RFP reporter” value in [35] stood at 0.168%.
Turning to `O=c1[nH]c(=O)c2nc[nH]c2[nH]1` [xanthine], the “relative induction of RFP reporter” value in assay [1] was -1.36%; in [2] it was 0.0252%; in [36], -0.537%; in assay [37], -0.0092%; in [3], -4.71%; in assay [4] it was -1.02%. In addition, the “relative induction of RFP reporter” value in assay [5] was -0.0594%; in assay [6] it was 0.0144%; in assay [7], 1.27%; in assay [8], -0.198%; in assay [9], -0.06%; in assay [10], 0.0306%. Besides, the “relative induction of RFP reporter” value is 0.737% in assay [11]; 0.0204% in assay [13]; -1.68% in assay [14]; -0.479% in assay [15]; 0.00052% in assay [16].
